Reference: PubChem BioAssay AID1839 (Johns Hopkins Ion Channel Center, 2009)
About 220 (9.2%) of roughly 2,400 compounds were called active. This is one part of a sample in which actives are shown more often than they occur. Values without a mark were called inactive.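 Rule for the calls: active = signal change above the mean of dofetilide-free buffer controls plus 3 SD, so a positive margin; inactive = the rest.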

Assay: thallium signal changes without hERG – cell-based, CHO-K1 parental line, FluxOR thallium flux, counter-screen for hERG block protection project, confirmation (AID 1839);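 note: compounds applied alone with no dofetilide to cells lacking hERG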
Details: CHO-K1 parental cells, FluxOR thallium flux fluorescence; at 10 µM

Structure (SMILES)	signal change vs control minus 3*SD hit threshold (margin above threshold, higher = more increase)
COc1cccc(C(=O)/C=C/Nc2ccc(S(=O)(=O)Nc3cnc4ccccc4n3)cc2)c1	-33.7%
Cc1c(N2C(=O)/C(=C\c3ccccc3O)SC2=S)c(=O)n(-c2ccccc2)n1C	7.5% (active)
COCCNC(=O)C1CCN(S(=O)(=O)N2CCC3(CC2)OCCO3)CC1	-40.3%
CN1C(=O)CSc2ccc(NC(=O)N3CCc4ccccc43)cc21	-32.3%
CCCN(CCC)C(=S)NC(=O)c1ccc(Cl)cc1Cl	27% (active)
O=c1c2cc(Cl)ccc2nc(-c2ccc([N+](=O)[O-])cc2)n1O	4.5% (active)
COc1ccc(OC)c(S(=O)(=O)NCc2cn3cccc(C)c3n2)c1	-37.6%
O=c1c2ccc(Cl)cc2nc(-c2ccc([N+](=O)[O-])cc2)n1O	-15.4%
CC(NC(=O)NC1CCCCC1)c1ccc2c(c1)OCO2 (stereo not given)	-5.4%
CCOC(=O)c1sc(NC(=O)c2ccccc2C(=O)O)c(C(=O)OCC)c1C	-19%
O=C(CCc1ccccc1)NC(=S)Nc1cc(C(F)(F)F)ccc1N1CCOCC1	-29.5%
Cc1nnc(SCc2cc(=O)oc3cc(O)ccc23)n1Cc1ccccc1	-27.2%
CN(CCc1ccccn1)C(=O)CCC1CCCN(C(=O)c2ccsc2)C1 (stereo not given)	-22.3%
O=C(O)CCCN1C(=O)C2C3c4ccccc4C(c4ccccc43)[C@@H]2C1=O (stereo not given in full)	-37.1%
COc1ccc2nc(NC(=S)NC(=O)c3ccco3)sc2c1	0.7% (active)
Cc1ccc(/C(O)=C2\C(=O)C(=O)N(Cc3cccnc3)C2c2ccccc2[N+](=O)[O-])cc1 (stereo not given)	-21.1%
Cc1cc(=O)oc2cc(OC(C(=O)O)c3ccccc3)ccc12 (stereo not given)	-33.7%
Cc1nn(-c2ccc(Cl)cc2)c2sc(C(=O)c3c(N)n(C)c(=O)n(C)c3=O)cc12	-34.5%
O=C(NC(=S)Nc1nc2c(s1)CCCC2)c1ccc(C(=O)c2ccccc2)cc1	-36.7%
O=c1c2ccc(Cl)cc2nc(-c2cccc(C(F)(F)F)c2)n1O	66.5% (active)
CCCn1c(SCN2C(=O)c3ccccc3C2=O)nc2cc(Cl)ccc2c1=O	-10.9%
Cc1ccc(Nc2nc(-c3cccs3)cs2)nc1	-32.7%
C=CCn1c(SCc2ccc(C(=O)O)cc2)nc2sc(C)c(C)c2c1=O	7% (active)
Cc1cccc(/C=C2/S/C(=N/N=C3\CC4CCC3(C)C4(C)C)NC2=O)c1 (stereo not given)	-12.4%
COc1ccccc1NC(=S)NC(=O)c1ccc(-c2ccc(Cl)cc2)o1	-22.6%

Structure (SMILES)	signal change vs control minus 3*SD hit threshold (margin above threshold, higher = more increase)
CCOC(=O)CC(=O)CSc1nc2c(C)c(C)ccc2cc1C	-25%
O=C(NC(=S)Nc1nc(-c2ccccc2)cs1)c1cncc(Br)c1	-17.9%
O=C(NC(=S)Nc1nc(-c2ccccc2)cs1)c1ccco1	-21.2%
O=C(O)CCSc1ncnc2sc(-c3ccccc3)cc12	-4.3%
C=CCn1c(O)c(N=NC(=S)Nc2ccc(OC)cc2)c2ccccc21	-17.1%
CCCOc1ccc(C(=O)NNC(=S)NC(=O)c2ccccc2)cc1	-44.9%
C/C(Nc1cccc(F)c1)=C(/C#N)C(N)=O	-24.1%
N#Cc1cccc(N=c2ssnc2Cl)c1	-30.2%
COc1ccc(C(=O)CC(=O)C(=O)Nc2ccccc2OC)cc1	-25.2%
S=c1nc(-c2ccccc2)[nH]n1-c1ccccc1	16.8% (active)
Cc1sc2ncnc(SCC(=O)NC(=O)c3cccn3C)c2c1C	-30.1%
C=CCc1cccc(C2Nc3ccccc3C(=O)N2O)c1O (stereo not given)	-26.4%
S=c1nc(COc2ccccc2)[nH]c2ccccc12	59.3% (active)
O=c1c2cc(Br)ccc2nc(-c2cccc(C(F)(F)F)c2)n1O	69.7% (active)
Cc1ccc(-n2c(=S)[nH]c3sc4c(c3c2=O)CCC4)cc1	-20.7%
Cc1nn(-c2ccccc2)c(Cl)c1/C=C1\SC(=S)NC1=O	26.5% (active)
CCOc1ccc(NC(=O)CSc2nc3nc(C)cc(C)n3n2)cc1	-31.5%
O=C(NC(=S)Nc1nc2ccccc2s1)c1ccco1	9.2% (active)
Cc1cc(C)c(S(=O)(=O)NCc2ccccn2)c(C)c1	-22.6%
CC/C(=N\NC(=O)c1nnn(-c2nonc2N)c1-c1cccs1)c1ccccc1	-25.4%
O=C(NC(=S)N1CCc2ccccc21)c1ccco1	-18.3%
CCOC(=O)NC(=S)Nc1ccc(C(C)(C)C)cc1	-14.3%
COc1cc(OC)cc(-c2nc3ccccc3c(=O)n2OC(=O)c2ccc(Br)cc2)c1	-34.9%
Oc1ccc(Cl)cc1C1=NNC(c2cccs2)C1 (stereo not given)	-19.1%
Cc1ccc(C(=O)NNC(=S)NC(=O)c2ccc(Cl)cc2)cc1	-46.2%
